Pf growth 96h – P. falciparum growth inhibition at 96 hours; P. falciparum luciferase reporter growth, 96 h; AID 504834; Potency, µM (doses to about 28.7 µM), for the others: top-dose activity change, negative = inhibition, most hits filed as inhibitors; 6.9% of 320,000 active; note: potency is the fitted concentration of half-maximal effect; % is set by controls: 0 for no effect and ±100 for the full control effect
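P. falciparum expressing integrated firefly luciferase, in erythrocytes at 2% hematocrit, 0.05% parasitemia, incubated with compounds 96 h at 37 C, 5% CO2. Growth inhibition read as loss of luminescence; two-generation exposure targets delayed-death apicoplast inhibitors.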
Pf growth 48h – P. falciparum growth inhibition at 48 hours (one generation). P. falciparum luciferase growth in erythrocytes, 48 h. Potency, µM (highest dose often 28.7 µM), inactives show at the highest dose activity change, negative = inhibition, actives largely listed as inhibitors. 5.9% of 310,000 active. AID 504832; note: potency is the fitted concentration of half-maximal effect; % is set by controls: 0 for no effect and ±100 for the full control effect
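Luciferase-expressing parasites in RBCs, 2% Hct / 0.1% parasitemia final; RPMI 1640 + 0.5% Albumax; 37 C, 5% CO2, one generation; luminescence read-out, lower signal = inhibition.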
NS1 inh – influenza NS1 inhibition; Potency, µM (highest dose often 46.1 µM), for the others: top-dose activity, positive = more growth; 0.4% of 270,000 active; AID 2326; calls by dose curve; note: potency is the fitted concentration of half-maximal effect; actives are rising curves; nearly all actives have a fitted effect of over 50% in size
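Compounds were scored for reversing the slow growth caused by influenza A NS1 in S. cerevisiae, measured by optical density at 600 nm. Assay medium contained 2% galactose at pH 6.0; NS1-free yeast of the same strain were the positive control.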
CHX counter – counter-screen for Shiga toxin inhibitors: cycloheximide protein synthesis inhibition; AID 2314; max response, %; cell reporter, cycloheximide protein synthesis inhibition counterscreen; 12% of 300,000 active; in the data active = max response mostly above about 13%, no sharp cut-off; inactive = mostly below about 14%; note: read at 38.3 µM for the half of the compounds with a filed dose; 0% is about no effect
Shiga inhibitor – Shiga toxin inhibition; Vero cells, Shiga toxin protein synthesis inhibition reporter; inhibition, % at 38.7 µM; 9.2% of 290,000 active; AID 2315; in the data active = inhibition mostly above about 28%, no sharp cut-off; inactive = mostly below about 43%; note: 0% is about no effect
FBPA Giardia inh – Giardia lamblia aldolase inhibition; purified Giardia FBPA; 0.71% of 290,000 active; A8B2U2; Potency, µM (highest dose often 59.6 µM), for inactives: at the highest dose activity, negative = inhibition, actives largely listed as inhibitors; note: potency is the fitted concentration of half-maximal effect; % is set by controls: 0 for no effect and ±100 for the full control effect; nearly all actives have a fitted effect of over 55% in size
Target sequence (A8B2U2 whole entry, looked up): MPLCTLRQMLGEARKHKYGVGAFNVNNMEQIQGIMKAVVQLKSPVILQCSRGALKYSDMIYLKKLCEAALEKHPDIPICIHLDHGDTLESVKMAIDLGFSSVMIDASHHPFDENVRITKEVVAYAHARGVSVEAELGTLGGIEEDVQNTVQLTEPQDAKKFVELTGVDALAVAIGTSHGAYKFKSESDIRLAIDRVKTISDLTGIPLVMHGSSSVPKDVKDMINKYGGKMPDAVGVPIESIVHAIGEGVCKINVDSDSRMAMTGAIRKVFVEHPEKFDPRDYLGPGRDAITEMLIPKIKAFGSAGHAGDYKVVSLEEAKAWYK
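40 nM FBPA preincubated 10 min at RT with compound (up to 57.5 uM final), then substrate plus GAPDH/TPI/NAD/arsenate coupling and diaphorase/resazurin added. Fluorescence read after 20 min at RT, 525/598 nm.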
An asterisk follows results filed as active; ? = inconclusive; nt = no result given; [ ] = remark or other dose. Only some compounds are listed: those with a hit (about 21% of all), similar ones and a draw of the others. Unless noted, calls come from the whole dose curve; as a rule, active = well fitted curve in the direction sought with a large enough effect; inconclusive = small, poorly fitted or top-dose-only effect, or another doubt; inactive = no such curve, though single readings can be large; an effect the other way counts as inactive or inconclusive.

SMILES | Pf growth 96h | Pf growth 48h | NS1 inh | CHX counter | Shiga inhibitor | FBPA Giardia inh
CS(=O)(=O)Nc1ccc(C2=NN(S(C)(=O)=O)C(c3ccccc3)C2)cc1 (stereo unspecified) | 135.1% | 24.8% | -3.8% | 20.4 | 41.8* | 0.1%
Cc1nc2ccc(NC(=O)c3ccc([N+](=O)[O-])cc3)cc2[nH]1 | 99.2% | 90.1% | 5.9% | 13.7* | 24.3 | -8.2%
COc1ccccc1NC(=O)C1CCC(CNc2c(N3CCCCC3)c(=O)c2=O)CC1 (stereo unspecified) | 0.1% | 33.9% | 3.1% | -1.5 | -4.5 | 5.9%
Brc1ccc(CNc2nc3ccccc3n2CCN2CCCCC2)cc1 | 13.1µM* | ? | 0.5% | -1.7 | -15.7 | -5.0%
Cc1ccc(S(=O)(=O)Nc2cccnc2)cc1 | ? | 0.3% | ? | -3.0 | -16.7 | -2.9%
COc1ccc(N2CCN(C(=O)[C@@H]3CCCN3C3=NS(=O)(=O)c4ccccc43)CC2)cc1 | -11.6% | ? | nt | nt | nt | nt
COc1ccc(-c2nnc(SCC(=O)N3CCCC(C)C3)o2)c(OC)c1 (stereo unspecified) | nt | ? | -21.2% | -1.4 | 21.6 | 0.3%
Cc1ccc(S(=O)(=O)Cn2nnnc2C(c2ccccc2)N2CCN(c3ccccc3)CC2)cc1 (stereo unspecified) | ? | 13.1µM* | ? | -3.5 | -2.7 | -1.5%
S=C(NCCN1CCOCC1)N/N=C/c1cccs1 | 2.33µM* | 3.29µM* | 4.5% | -5.1 | -5.5 | 6.9%
Cc1ccc(-c2nnc(SCC(=O)N3CCCC3)o2)cc1 | 2.6% | 29.4% | 6.0% | 17.0* | 56.4 | -1.1%
O=C(COc1ccc(Br)cc1)N1CCc2ccccc21 | 58.6% | 35.6% | -4.4% | 26.7* | 111.1* | -3.7%
COc1ccc(-c2nnc(-c3ccc(N)cc3)o2)cc1 | nt | 24.6% | -4.3% | 43.9* | 61.9* | -26.0%
Cc1ccc(CNC(=O)Nc2ccccc2)c(C)c1 | 93.8% | 62.4% | -3.6% | 30.6* | 64.0* | -4.4%
CCCS(=O)(=O)c1nc(S(=O)(=O)c2ccc(C)cc2)c(N2CCC(O)CC2)s1 | -9.6% | -5.8% | -1.5% | -1.6 | 14.1 | nt
Nc1ncnc2c1ncn2[C@@H]1O[C@H](COP(=O)(O)O)[C@@H](O)[C@@H]1O | nt | nt | nt | nt | nt | 4.2%[21.7 µM]
COc1ccc(/C=C/C(=O)NC(=S)N2CCOCC2)cc1 | 0.0% | 52.4% | 0.0% | 39.4* | 73.1* | ?
CSc1cccc(CN2CCC(n3nccc3NC(=O)C3CC3)CC2)c1 | -1.4% | ? | 11.5% | 4.8 | -9.9 | nt
CC1=C(C(=O)OCC2CCCO2)C(c2ccccc2)NC(=O)N1 (stereo unspecified) | 18.9% | 18.2% | 3.1% | -4.6 | -21.1 | 0.0%
COc1ccc(CNC(=O)CCC2N=C3c4ccccc4N=C(SCC(=O)NCC4CCCO4)N3C2=O)cc1 (stereo unspecified) | 13.1µM* | ? | 5.0% | -1.4 | -1.4 | -5.5%
COC(=O)[C@@]12CCCCN1[C@H](c1ccc(-c3cccc(Cl)c3)c(OC)c1)[C@@H]1C(=O)N(C)C(=O)[C@@H]12 | 7.38µM* | 9.28µM* | nt | nt | nt | nt
C#CCCCO/N=C1/C[C@@H](O)[C@@H](O)[C@@H]2[C@@H]3C(=O)N(C(C)(C)C)C(=O)[C@H]3CC[C@@H]12 | nt | nt | nt | nt | nt | 2.6%[12.9 µM]
c1ccc2c(c1)sc1ccccc12 | 0.8% | 9.3% | nt | nt | nt | -3.8%
O=C(Nc1ccc(Cl)cc1)N1CCC(c2ccccc2)C1 (stereo unspecified) | -18.0% | 306.1% | nt | 41.8* | 116.3* | -10.8%
O=C(CSc1nc2c(c(=O)[nH]1)CCC2)Nc1cccc(Cl)c1 | -13.6% | -7.6% | -2.5% | -1.7 | -0.9 | -5.8%
COc1cccc(OC)c1C1=NCC(=O)Nc2c1oc1ccc(Br)cc21 | 1.85µM* | ? | -64.4% | -3.8 | -8.1 | -10.0%
CC1CCN(S(=O)(=O)c2cccc(-c3cn4cc(Cl)ccc4n3)c2)CC1 | nt | -2.4% | -25.9% | 11.6 | 53.5* | 1.3%
O=C1c2ccccc2C(=O)N1Cc1cc(-c2ccccc2)no1 | -11.9% | -5.2% | -4.9% | 19.1* | 27.3* | 1.7%
c1ccc(Nc2nc(-c3ccncc3)nc3ccccc23)cc1 | ? | 0.3% | 2.4% | -3.4 | -12.9 | -7.7%
NC(=O)N/N=C/c1ccc(-c2ccc([N+](=O)[O-])cc2)o1 | -25.9% | 53.5% | 2.6% | 25.1* | 24.9 | -3.2%
